According to PubChem BioAssay (NCATS):
Results filed as inconclusive are left out. Where a call stands in place of a potency, no number is given. The source made the active and inactive calls. The call rests on the fitted dose curve; in most records, active means well fitted cell-killing curve with a large enough effect; inconclusive means small, poorly fitted or top-dose-only effect, or effect the other way; inactive means flat fitted curve, though single readings scatter. Where a SMILES comes first, the peptide text is derived from it.

test system: Tov-21-G; assay: Primary qHTS to identify gynecologic anti-cancer compounds using libraries of approved drugs and bioactive compounds (AID 1345084); details: Gynecologic cancer cell panel viability, ATPlite luminescence, 48 h; series mostly up to 57.5 µM; further: nearly all actives have a fitted effect of over 55% in size
How it was run: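 Five-concentration response, 48 h; readout is ATP-driven luciferase luminescence.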

Row | Compound | Potency | activity change, negative = cytotoxicity
1 | O=C(O)CC/C=C\C[C@H]1CO[C@@H](c2ccccc2Cl)O[C@H]1c1ccccc1O | inactive | 
2 | CC1=CC2=C(C)C(=O)C(C)(O)C(O)C2CO1 (centres undefined) | inactive | 
3 | O=C(/C=C/c1ccccc1)OC[C@H]1O[C@@H](OC(=O)c2cc(O)c(O)c(O)c2)[C@H](O)[C@@H](O)[C@@H]1O | inactive | 
4 | CCC/C=C1\OC(=O)C2=C1CCC(O)C2O (centres undefined) | inactive | 
5 | C=C(CCO)C(=O)OCC1OCC(OC(=O)C(=C)CCO[C@@H]2O[C@H](CO)[C@@H](O)[C@H](O)[C@H]2O)C(O)C1O (some centres undefined) | inactive | 
6 | COc1ccc(/C=C/C(N)=O)cc1OC | inactive | 
7 | C=CC1(C)CC=C2C(CCC3C(C)(C(=O)O)CCCC23C)C1 (centres undefined) | inactive | 
8 | O=C(OCc1ccccc1O[C@@H]1O[C@H](CO)[C@@H](O)[C@H](O)[C@H]1O)C1(O)C=CCCC1O (some centres undefined) | inactive | 
9 | CC/C=C/C(O)C(O)C1=C(C)C(=O)C2(O1)C(=O)NC(OC)(C(=O)c1ccccc1)C2O (centres undefined) | inactive | 
10 | N[C@@H](CCNCc1ccc(Cl)cc1)C(=O)N1CCCCC1 | inactive | 
11 | OC[C@@]1(O)CO[C@H](OC[C@H]2O[C@@H](OC(CCCCc3ccc(O)cc3)CCc3ccc(O)cc3)[C@H](O)[C@@H](O)[C@@H]2O)[C@@H]1O (some centres undefined) | inactive | 
12 | CSCC[C@H](NC(=O)[C@H](CO)NC(=O)[C@H](CCC(=O)O)NC(C)=O)C(=O)N[C@H](C=O)CC(=O)O (Ac-ESMD-aldehyde) |  | -0.444% [at 11.6 µM] (inactive)
13 | CC(C)(O)C(O)C(=O)OCc1ccc(O[C@@H]2O[C@H](CO)[C@@H](O)[C@H](O)[C@H]2O)cc1 (some centres undefined) | inactive | 
14 | C=C1C[C@H](O)[C@@H](O)[C@@]2(C)C1[C@@H](O)[C@H]1OC(=O)C3[C@@H](C)[C@@H](O)[C@H](O)C2[C@]31C (some centres undefined) | inactive | 
15 | OCC1=C[C@@H](O)[C@@H]2C=CO[C@@H](O[C@@H]3O[C@H](CO)[C@@H](O)[C@H](O)[C@H]3O)[C@H]12 | inactive | 
16 | Cc1cc(C)c2nc(-c3ccccn3)cc(C(=O)Nc3ccc(S(=O)(=O)Nc4onc(C)c4C)cc3)c2c1 | inactive | 
17 | COc1cc(/C=C/C(=O)OC[C@H]2O[C@@H](OC3OC=C(C(=O)O)C4C(O)CC(C)(O)C34)[C@H](O)[C@@H](O)[C@@H]2O)cc(OC)c1O (some centres undefined) | inactive | 

Row | Compound | Potency | activity change, negative = cytotoxicity
18 | CC1(C)CC[C@]2(C(=O)O)[C@H](O)C[C@]3(C)C(=CCC4[C@@]5(C)CC[C@H](O[C@@H]6OC[C@@H](O)[C@H](O)[C@H]6O)[C@@](C)(C(=O)O)C5CC[C@]43C)[C@@H]2C1 (some centres undefined) | inactive | 
19 | C=CC(C)(C)C12Nc3c(ccc4c3OC(C)(C)C=C4)C1(O)CC1C(=O)N3CCCC3C(=O)N12 (centres undefined) | inactive | 
20 | CCc1cccc2c3c([nH]c12)[C@@](CC)(CC(=O)O)OCC3 | inactive | 
21 | OC[C@@]1(O)CO[C@@H](OC[C@H]2O[C@@H](Oc3ccccc3)[C@H](O)[C@@H](O)[C@@H]2O)[C@@H]1O | inactive | 
22 | O=C(OC[C@H]1O[C@@H](Oc2ccccc2CO)[C@H](O)[C@@H](O)[C@@H]1O)c1ccccc1 | inactive | 
23 | C[C@@H]1O[C@@H](O[C@@H]2\C=C/C=C\C=C/C=C\C[C@H](C)OC(=O)/C=C\[C@H]3O[C@@H]3C[C@H](O)C[C@]3(O)C[C@@H](O)[C@@H](C(=O)O)[C@H](C2)O3)[C@H](O)[C@H](N)[C@@H]1O | inactive | 
24 | C=C1[C@H](OC(C)=O)[C@H]2[C@@H](OC(=O)c3ccccc3)[C@@H](C)C[C@]2(O)[C@@H](OC(C)=O)[C@H](C)/C=C/C(C)(C)C(=O)[C@H](OC(C)=O)[C@H]1OC(C)=O | inactive | 
25 | COc1ccc(/C=C/C(=O)O[C@@H]2[C@@H](O[C@@H]3O[C@H](CO)[C@@H](O)[C@H](O)[C@H]3O)[C@@H](O)[C@H](O[C@H]3C4C=CO[C@@H](O[C@@H]5O[C@H](CO)[C@@H](O)[C@H](O)[C@H]5O)C4[C@@]4(CO)O[C@@H]34)O[C@H]2C)cc1 (some centres undefined) |  | 4.96% [at 11.6 µM] (inactive)
26 | C[C@@H]1C(=O)O[C@H]2[C@H]1CC[C@@]1(C)C(=O)C=C[C@@](C)(O)[C@H]21 | inactive | 
27 | COC(=O)c1ccccc1O[C@@H]1O[C@H](CO[C@@H]2OC[C@@H](O)[C@H](O)[C@H]2O)[C@@H](O)[C@H](O)[C@H]1O | inactive | 
28 | N[C@@H](CC(=O)Nc1ccc(Oc2cc(F)c(F)cc2Br)cc1)C(=O)O | inactive | 
29 | C[C@@]12CC3(S(=O)(=O)O)OC(O1)[C@]1(COC(=O)c4ccccc4)[C@H]3C[C@]21O[C@@H]1O[C@H](CO)[C@@H](O)[C@H](O)[C@H]1O | inactive | 
30 | CC(=O)O[C@@H]1[C@H](OC(C)=O)C[C@@]2(C)C(CC[C@@H](C)[C@]23Cc2c(O)cc4c(c2O3)CN([C@@H](CCC(=O)O)C(=O)O)C4=O)C1(C)C (some centres undefined) | inactive | 
31 | C[C@@H]1O[C@@H](O[C@H]2[C@@H]3C=CO[C@@H](O[C@@H]4O[C@H](CO)[C@@H](O)[C@H](O)[C@H]4O)[C@@H]3[C@@]3(CO)O[C@@H]23)[C@H](O)[C@H](OC(=O)/C=C/c2ccc(O)c(O)c2)[C@H]1O | inactive | 
32 | CCc1cc(CC[C@]2(C3CCCC3)CC(O)=C(Cc3nc4nc(C)cc(C)n4n3)C(=O)O2)cc(CC)n1 | inactive | 
33 | COC(=O)c1[nH]c(=O)c2ccccc2c1-c1ccc[nH]1 | inactive | 
34 | CCC(C)/C=C(C)/C=C/C1=CC2=CC(=O)C(C)(O)C(OC(C)=O)C2CO1 (centres undefined) | inactive | 
